# Experimental data from PubChem BioAssay (NCATS).
# Values without a mark were called inactive. Records with an inconclusive call do not appear. A call without a number means that no potency is given here. Activity calls are given as the source filed them. Calls come from the whole dose curve; as a rule, active = well fitted curve in the direction sought with a large enough effect; inconclusive = small, poorly fitted or top-dose-only effect, or another doubt; inactive = no such curve, though single readings can be large; an effect the other way counts as inactive or inconclusive.
# Assays:
# [1] = target: Calcium and integrin-binding protein 1 (Homo sapiens) (UniProt Q99828); test: Primary qHTS for Identification of Calcium Integrin Binding Protein 1 (CIB1) Competitor (AID 1508620);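 note: GST tagged CIB1 binding a fluorescein labelled alphaIIb integrin peptide tracer; top concentration of the series differs between compounds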
# How it was run: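 CIB1-GST (1 uM final) and compound incubated 15 min at room temperature before adding FITC-alphaIIb peptide tracer (100 nM final). Competition for binding read by fluorescence polarization (ex 480, em 540) after another 15 min at room temperature.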
# [2] = Primary qHTS for inhibitors of nuclear receptor binding SET domain protein 2 (NSD2) in an isogenic RCH-ACV NSD2 p.E1099K mutant (9B) (AID 1645876); note: nearly all actives have a fitted effect of over 70% in size; note: potency is the fitted concentration of half-maximal effect
# [3] = target: Phospholipid hydroperoxide glutathione peroxidase GPX4 (Homo sapiens) (UniProt P36969); test: Primary qHTS Assay for Inhibitors of Recombinant Selenoprotein Glutathione Peroxidase 4 (GPX4) (AID 1845192); note: nearly all actives have a fitted effect of over 65% in size
# How it was run: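 NADPH consumption followed by fluorescence at 340/450 nm, t=0 and after 15 min at room temperature. Reaction started with cumene hydroperoxide (0.5 mM final) after 30 min compound–GPX4 preincubation; final 200 nM GPX4, 100 nM GR, 1 mM GSH, 0.5 mM NADPH.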
# [4] = target: Luciferin 4-monooxygenase (Photinus pyralis) (UniProt P08659); test: Primary firefly luciferase (FLuc) qHTS assay for identification of artifact compounds. (AID 1845220); conditions: outcome: dose series up to 54.1 µM unless noted; note: nearly all actives have a fitted effect of over 60% in size
# How it was run: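 Compounds sat 15 min at room temperature with 10 uM luciferin and 10 uM ATP (pH 7.6 Tris acetate). Firefly luciferase (10 nM final) was then added, and luminescence was read 5 min later. Data normalized to no-enzyme and DMSO controls were Hill-fitted.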
# [5] = system: Nanoluciferase (engineered Oplophorus gracilirostris luciferase); test: Primary Nanoluciferase (NLuc) qHTS assay for identification of artifact compounds. (AID 1845222)
# How it was run: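 Luminescence from secreted NLuc (filtered, 1:55-diluted S16 cell medium) read 5 min after Nano-Glo substrate; compounds preincubated 15 min, RT. Hill fits of inhibition normalized to DMSO and no-enzyme.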
# [6] = Primary redox qHTS assay for identification of artifact compounds. (AID 1845223)
# How it was run: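 Redox-cycling detection via DTT (250 uM final) oxidation coupled to Amplex Red (25 uM)/HRP (250 mU/mL) in HBSS. 15 min preincubation plus 30 min after DTT, room temperature. Ex/Em 525/598 nm; 4-parameter Hill fit against DMSO and 10 uM DA3003.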
# CRL-7250 = normal cell line; test: Cytotoxic Profiling of Annotated Libraries Using Quantitative High-Throughput Screening (AID 1296008); conditions: Five cell lines viability, CellTiter-Glo ATP luminescence, 48-72 h; max response: hits give low values; note: nearly all actives have a fitted effect of over 60% in size; note: potency is the fitted concentration of half-maximal effect
# How it was run: (§1)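 Cytotoxicity was measured as CellTiter-Glo ATP luminescence, read after 10 min at room temperature. Compound treatment of the cells lasted 48 or 72 hr at 37 degrees Celsius in a qHTS format.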
# HEK293 = test: as above; conditions: Five cell lines viability, CellTiter-Glo ATP luminescence, 48-72 h; max response: hits give low values
# How it was run: as §1
# HaCat = test: as above; conditions: Five cell lines viability, CellTiter-Glo ATP luminescence, 48-72 h; max response: hits give low values
# How it was run: as §1
# NIH3T3 = test: as above; conditions: Five cell lines viability, CellTiter-Glo ATP luminescence, 48-72 h; max response: hits give low values
# How it was run: as §1
# C33A = test: Primary qHTS to identify gynecologic anti-cancer compounds using libraries of approved drugs and bioactive compounds (AID 1345084); conditions: Gynecologic cancer cell panel viability, ATPlite luminescence, 48 h; series mostly up to 57.5 µM; note: nearly all actives have a fitted effect of over 55% in size; note: potency is the fitted concentration of half-maximal effect
# How it was run: (§2)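 Measured: luminescence after ATPlite addition (15 min, RT). Exposure: 48 h, 37 C, 5% CO2.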
# CASKI = test: as above; conditions: Gynecologic cancer cell panel viability, ATPlite luminescence, 48 h; series mostly up to 57.5 µM
# How it was run: as §2
# Hek293T = test: as above; conditions: Gynecologic cancer cell panel viability, ATPlite luminescence, 48 h, control line for the selectivity index; series mostly up to 57.5 µM
# How it was run: as §2
# Tov-21-G = test: as above; conditions: Gynecologic cancer cell panel viability, ATPlite luminescence, 48 h; series mostly up to 57.5 µM
# How it was run: as §2
# [7] = P-glycoprotein substrates identified in KB-8-5-11 adenocarcinoma cell line, qHTS therapeutic library screen (AID 1346987); note: nearly all actives have a fitted effect of over 65% in size; note: potency is the fitted concentration of half-maximal effect
# How it was run: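 Human cervical adenocarcinoma KB-8-5-11 cells, selected in colchicine to over-express P-gp and assayed without it, were exposed for 72 h to titrated compounds. An ATP-based luminescent viability signal gave AC50.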
# [8] = system: Zika virus NS2B-NS3 protease (linked construct); test: Primary screen NINDS Rhodamine qHTS for Zika virus inhibitors (AID 1347160); note: nearly all actives have a fitted effect of over 55% in size
# How it was run: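 Single-chain NS2B-NS3 protease, 25 nM, pH 8.0; compounds preincubated 15 min. Activity: Rhodamine110 release from 1.5 microM substrate over 15 min, room temperature, data fitted to 4-parameter Hill.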
# Es-2 = test: Primary qHTS to identify gynecologic anti-cancer compounds using libraries of approved drugs and bioactive compounds (AID 1345084); conditions: Gynecologic cancer cell panel viability, ATPlite luminescence, 48 h; series mostly up to 57.5 µM; note: nearly all actives have a fitted effect of over 55% in size; note: potency is the fitted concentration of half-maximal effect
# How it was run: as §2
# OV90 = test: as above; conditions: Gynecologic cancer cell panel viability, ATPlite luminescence, 48 h; series mostly up to 57.5 µM
# How it was run: as §2
# PA-1 = test: as above; conditions: Gynecologic cancer cell panel viability, ATPlite luminescence, 48 h; series mostly up to 57.5 µM
# How it was run: as §2
# Tov112D = test: as above; conditions: Gynecologic cancer cell panel viability, ATPlite luminescence, 48 h; series mostly up to 57.5 µM
# How it was run: as §2
# Calcium and integrin-binding protein 1 (Homo sapiens), sequence (Q99828 whole entry, looked up): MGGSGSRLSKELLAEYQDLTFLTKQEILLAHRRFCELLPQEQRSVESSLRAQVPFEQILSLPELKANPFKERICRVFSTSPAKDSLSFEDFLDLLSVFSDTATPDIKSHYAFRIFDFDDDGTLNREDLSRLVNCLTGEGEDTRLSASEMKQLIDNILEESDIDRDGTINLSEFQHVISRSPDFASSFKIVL
# Phospholipid hydroperoxide glutathione peroxidase GPX4 (Homo sapiens), sequence (P36969 whole entry, looked up): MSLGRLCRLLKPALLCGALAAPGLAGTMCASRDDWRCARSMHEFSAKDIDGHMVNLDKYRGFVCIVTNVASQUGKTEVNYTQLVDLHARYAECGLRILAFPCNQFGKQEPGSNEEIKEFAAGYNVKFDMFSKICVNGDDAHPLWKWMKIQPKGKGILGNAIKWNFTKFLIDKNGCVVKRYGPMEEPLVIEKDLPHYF
compound,measurement,setting,value
C[C@@]1(CO)[C@H](O)CC[C@@]2(C)[C@H]1CC[C@H]1C[C@@H]3C[C@@]12CC[C@]3(O)CO,Potency,[1],inactive
same,Potency,[2],3.19 µM (active)
same,Potency,[3],inactive
same,outcome,[4],inactive
same,Potency,[5],inactive
same,Potency,[6],inactive
same,max response,CRL-7250,-2.86%
same,Potency,HEK293,2.55 µM (active)
same,Potency,HaCat,9.04 µM (active)
same,Potency,NIH3T3,6.4 µM (active)
same,Potency,C33A,inactive
same,Potency,CASKI,inactive
same,Potency,Hek293T,inactive
same,Potency,Tov-21-G,inactive
CC(=O)O[C@H]1CN2CCC1CC2,Potency,[7],inactive
same,Potency,[8],inactive
same,Potency,[1],inactive
same,Potency,[2],inactive
same,Potency,[3],inactive
same,outcome,[4],inactive
same,Potency,[5],inactive
same,Potency,[6],inactive
same,max response,CRL-7250,-2.3%
same,max response,HEK293,-3.42%
same,max response,HaCat,1.98%
same,max response,NIH3T3,1.29%
same,Potency,C33A,inactive
same,Potency,CASKI,inactive
same,Potency,Es-2,inactive
same,Potency,Hek293T,inactive
same,Potency,OV90,inactive
same,Potency,PA-1,inactive
same,Potency,Tov-21-G,inactive
same,Potency,Tov112D,inactive
C=C1C[C@]2(O)[C@@]3(C)CCC(=O)C(C)(C)C3=C(O)C(=O)[C@@]2(C)[C@@H]2C(=O)O[C@@](C)(C(=O)OC)C(=O)[C@@]12C,Potency,[7],inactive
same,Potency,[1],inactive
same,Potency,[2],inactive
same,Potency,[3],inactive
same,outcome,[4],inactive
same,Potency,[5],inactive
same,max response,CRL-7250,2.22%
same,outcome,HEK293,inactive
same,max response,NIH3T3,1.84%
same,Potency,C33A,inactive
same,Potency,CASKI,inactive
same,Potency,Es-2,inactive
same,Potency,Hek293T,inactive
same,Potency,OV90,inactive
same,Potency,PA-1,inactive
same,Potency,Tov-21-G,inactive
same,Potency,Tov112D,inactive
C[C@]12CC[C@H](O[C@@H]3O[C@H](CO)[C@@H](O)[C@H](O)[C@H]3O[C@@H]3O[C@H](CO)[C@@H](O)[C@H](O)[C@H]3O)CC1=CC[C@@H]1[C@@H]2CC[C@]2(C)[C@@H](C3=CC(=O)OC3)CC[C@]12O,Potency,[8],inactive
same,Potency,[1],inactive
same,Potency,[2],2.16 µM (active)
same,Potency,[3],inactive
same,outcome,[4],inactive [at 25.7 µM]
same,Potency,[5],inactive
same,Potency,[6],inactive
same,Potency,CRL-7250,3.85 µM (active)
same,Potency,HEK293,6.11 µM (active)
same,max response,HaCat,-17%
same,max response,NIH3T3,1.49%
same,Potency,CASKI,inactive
same,Potency,OV90,inactive
same,Potency,Tov-21-G,6.31 µM (active)
Fc1cc(F)c2c(c1)C1C=CCC1C(c1cccnc1)N2 (configuration not stated),Potency,[7],4.61 µM (active)
same,Potency,[8],inactive
same,Potency,[2],8.17 µM (active)
same,Potency,[3],inactive
same,outcome,[4],inactive
same,Potency,[5],inactive
same,Potency,[6],inactive
same,Potency,CRL-7250,5.8 µM (active)
same,Potency,HEK293,23.1 µM (active)
same,Potency,C33A,22.4 µM (active)
same,Potency,PA-1,17.8 µM (active)
COc1cc(O)c2c(c1)CCC[C@@H](O)[C@H](O)C(=O)/C=C\C[C@H](C)OC2=O,Potency,[7],14.3 µM (active)
same,Potency,[8],inactive
same,Potency,[1],inactive
same,Potency,[2],8.01 µM (active)
same,Potency,[3],inactive
same,outcome,[4],inactive
same,Potency,[5],inactive
same,Potency,CRL-7250,5.08 µM (active)
same,Potency,HEK293,6.4 µM (active)
same,Potency,Hek293T,11.2 µM (active)
same,Potency,PA-1,inactive
same,Potency,Tov-21-G,1.78 µM (active)
COC1CCCC(C)OC(=O)Cc2cc(O)cc(O)c2C(=O)C1 (configuration not stated),Potency,[7],4.04 µM (active)
same,Potency,[8],inactive
same,Potency,[1],inactive
same,Potency,[2],2.84 µM (active)
same,Potency,[3],inactive
same,outcome,[4],inactive
same,Potency,[5],inactive
same,Potency,[6],inactive
same,Potency,CRL-7250,14.3 µM (active)
same,Potency,HEK293,3.6 µM (active)
same,Potency,CASKI,inactive
same,Potency,OV90,inactive
same,Potency,PA-1,11.2 µM (active)
same,Potency,Tov-21-G,inactive
COC1CC(O[C@H]2CC[C@@]3(C)C(CCC4C3CC[C@]3(C)C(C5=CC(=O)OC5)CCC43O)C2)OC(C)C1OC1OC(COC2OC(CO)C(O)C(O)C2O)C(O)C(O)C1O (some centres not stated),Potency,[7],1.74 µM (active)
same,Potency,[8],inactive
same,Potency,[1],inactive
same,Potency,[2],0.975 µM (active)
same,Potency,[3],inactive
same,"activity change, negative = inhibition",[4],-3.95% [at 11.6 µM]
same,"activity, negative = inhibition",[5],0.592% [at 11.6 µM]
same,redox activity (% of DA3003),[6],16.1% [at 11.5 µM]
same,Potency,CRL-7250,0.693 µM (active)
same,Potency,HEK293,1.74 µM (active)
same,max response,NIH3T3,2.72%
same,Potency,C33A,2.24 µM (active)
same,Potency,Es-2,3.16 µM (active)
same,Potency,Hek293T,3.55 µM (active)
same,Potency,PA-1,2.24 µM (active)
same,Potency,Tov-21-G,2.24 µM (active)
same,Potency,Tov112D,794 nM (active)
CC[C@H](O)[C@@H](C)[C@H]1O[C@@H]1C[C@H](C)/C=C/C=C(\C)[C@H]1OC(=O)C[C@H](O)CC[C@@](C)(O)[C@@H](OC(C)=O)/C=C/[C@@H]1C,Potency,[7],0.0092 µM (active)
same,Potency,[8],inactive
same,Potency,[1],inactive
same,Potency,[2],0.0058 µM (active)
same,Potency,[3],inactive
same,outcome,[4],inactive
same,Potency,[5],inactive
same,Potency,[6],inactive
same,Potency,CRL-7250,0.0164 µM (active)
same,Potency,HEK293,0.0041 µM (active)
same,Potency,NIH3T3,0.0116 µM (active)
CC(=O)OC[C@]12[C@H](OC(C)=O)C(=O)[C@@H]3[C@@H](O)[C@@]14O[C@@]3(C)COC(=O)c1cccnc1[C@@H](C)[C@H](C)C(=O)O[C@@H]([C@H](OC(C)=O)[C@@H]2OC(C)=O)[C@]4(C)O,Potency,[7],inactive
same,Potency,[8],inactive
same,Potency,[1],inactive
same,Potency,[3],inactive
same,outcome,[4],inactive
same,Potency,[5],inactive
same,Potency,[6],inactive
same,outcome,CRL-7250,inactive
same,outcome,HaCat,inactive
same,max response,NIH3T3,0.381%
same,Potency,C33A,inactive
same,Potency,CASKI,inactive
same,Potency,Es-2,inactive
same,Potency,Hek293T,inactive
same,Potency,OV90,inactive
same,Potency,Tov-21-G,inactive
same,Potency,Tov112D,inactive
